High-throughput results as filed in PubChem.
Compounds with a hit are over-represented: about 7.5% of the library has one in this group of screens.
ELG1 genotoxic: qHTS screen for small molecules that induce genotoxicity in human embryonic kidney (HEK293T) cells expressing luciferase-tagged ELG1; Potency, µM (doses to about 46 µM), for inactives: top-dose activity change, positive = activation, usual class: activators; AID 504466, 2011; 330,000 compounds, 1.3% hits; HEK293T ELG1-luciferase reporter, luminescence, 16 h; further: % of control where 0% means no effect; nearly all actives have a fitted effect of over 60% in size
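Reporter readout depends on ELG1 protein level, which increases with genetic stress. After 16 hr compound exposure at 37 °C, luciferase activity was quantified using ONE-Glo.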
Rab9 promoter act: qHTS Assay for Rab9 Promoter Activators | Huh7 Rab9 promoter-luciferase reporter, luminescence, 24 h | Potency, µM (series often up to 9.22 µM), inactives show at the top dose activation, negative = inhibition, usual class: activators | 320,000 compounds, 2.8% hits | AID 485297, 2010; further: % of control where 0% means no effect; nearly all actives have a fitted effect of over 60% in size
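Rab9 promoter-driven luciferase in stably transfected Huh7 cells; 1500 cells/well rested 2 h, exposed to compound in DMSO for 24 h at 37 °C, 5% CO2. Luminescence read 10 min after adding luciferase reagent at ambient temperature.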
FLuc counter: qHTS profiling assay for firefly luciferase inhibitor/activator using purifed enzyme and Km concentrations of substrates (counterscreen for miR-21 project) | 360,000 compounds, 6.9% hits | purified FLuc, Km substrates, luminescence inhibition | Potency, µM (top dose mostly 57.5 µM), inactives show top-dose activity change, negative = inhibition, usual class: inhibitors;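 further: plate controls were vehicle for no effect and reference inhibitor for full effect; nearly all actives have a fitted effect of over 55% in size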
Target sequence (P08659 whole entry, looked up): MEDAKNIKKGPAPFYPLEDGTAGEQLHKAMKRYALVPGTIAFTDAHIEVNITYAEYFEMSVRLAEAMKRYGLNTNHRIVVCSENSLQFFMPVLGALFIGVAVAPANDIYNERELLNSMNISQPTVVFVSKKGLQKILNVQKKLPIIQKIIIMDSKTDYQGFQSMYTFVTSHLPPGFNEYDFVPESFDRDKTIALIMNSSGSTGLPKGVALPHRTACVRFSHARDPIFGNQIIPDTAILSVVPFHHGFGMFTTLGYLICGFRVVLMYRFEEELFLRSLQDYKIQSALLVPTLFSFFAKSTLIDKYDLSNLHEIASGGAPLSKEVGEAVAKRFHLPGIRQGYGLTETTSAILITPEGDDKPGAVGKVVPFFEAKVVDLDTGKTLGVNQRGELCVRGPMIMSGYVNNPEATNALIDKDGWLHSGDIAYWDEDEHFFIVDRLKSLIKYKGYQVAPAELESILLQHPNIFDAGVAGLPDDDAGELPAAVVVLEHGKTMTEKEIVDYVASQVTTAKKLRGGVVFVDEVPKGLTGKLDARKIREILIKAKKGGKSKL
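Purified P. pyralis luciferase (10nM final) with 10uM D-luciferin and 10uM ATP (Km levels) in 50mM Tris acetate pH 7.5, 10mM Mg acetate, 0.01% Tween-20, 0.05% BSA; qHTS 6-point titration, ~60 µM downward; luminescence read.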
NPC1 promoter act: qHTS Assay for NPC1 Promoter Activators; Huh7 NPC1 promoter luciferase reporter, 24 h; Potency, µM (doses to about 9.22 µM), without a hit: at the top dose activation, hits mostly activators; 320,000 compounds, 2.4% hits; AID 485313, 2010; further: % of control where 0% means no effect; nearly all actives have a fitted effect of over 60% in size
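Readout is luciferase luminescence, reflecting NPC1 promoter activation in stably transfected Huh7 cells after 24 h compound exposure at 37 °C in reduced-serum medium with 10% FBS.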
SMN2 splice up: qHTS Assay for Enhancers of SMN2 Splice Variant Expression; 210,000 compounds, 2.8% hits; AID 1458, 2008; HEK293 SMN2-luciferase splicing reporter, luminescence, 30-36 h; Potency, µM (highest dose often 46.1 µM), without a hit: top-dose activity change, positive = activation, usual class: activators; further: % of control where 0% means no effect; nearly all actives have a fitted effect of over 55% in size
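qHTS luciferase splicing reporter: luminescence rises when SMN2 exon 7 is included in transfected HEK293 cells. Compound exposure lasted 30-36 h at 37C, with 4.5 mM final sodium butyrate as control, followed by a ONE-Glo read.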
The depositor's hits bear a star; ? = inconclusive; nt = no result given; [ ] = remark or other dose. The call rests on the fitted dose curve; in most records, active means well fitted curve in the direction sought with a large enough effect; inconclusive means small, poorly fitted or top-dose-only effect, or another doubt; inactive means no such curve, though single readings can be large; an effect the other way counts as inactive or inconclusive. Potency means the concentration at half of the fitted maximal effect.

SMILES	ELG1 genotoxic	Rab9 promoter act	FLuc counter	NPC1 promoter act	SMN2 splice up
CC(=O)N1c2ccc(S(=O)(=O)NCC3CCC(C(=O)N4CC(C)CC(C)C4)CC3)cc2CC1C (configuration not stated)	-2.2%[9.26 µM]	-4.2%	-1.5%	-8.1%	nt
CN1c2ccccc2C(=O)/C(=C\Nc2ccc(F)cc2)S1(=O)=O	-2.0%	-0.9%	12µM*	-5.9%	nt
CCOC(=O)N1CCC(N2Cc3cccc(C(=O)Nc4ccc(F)cc4)c3C2=O)CC1	-0.1%	-3.1%	-3.3%	-6.7%	-20.8%
COc1ccc(OC(=O)NCCc2ccccc2)cc1	?	3.55µM*	15.1µM*	3.98µM*	nt
C/C(CC(=O)N1CCCC1)=N\NC(=O)c1cc2ccccc2cc1O	-8.5%	0.9%	15.1µM*	14.4%	nt
Nc1ccc(-c2nc3ccc(N)cc3[nH]2)cc1	-8.5%	?	15.1µM*	?	?
CCOc1ccccc1NC(=O)c1nnn(-c2ccc3c(c2)OCCO3)c1N	-1.7%	?	16.9µM*	-4.2%	nt
COc1ccc(NC(=O)Nc2ccc(Br)cn2)cc1	17.7%	2.82µM*	-17.0%	3.55µM*	?
COc1ccc(-c2csc(C)n2)cc1OC	14.4%	8.4%	?	2.3%	-13.2%
C=CCNC(=O)c1ccc(OC2CCN(S(=O)(=O)N(C)C)CC2)cc1	13.8%	?	16.9µM*	16.0%	nt
Cc1cccc(-c2noc(-c3cc(C(C)C)[nH]n3)n2)c1	nt	nt	4.78µM*	nt	nt
COc1ccc(-n2cc(C(=O)c3ccccc3O)cn2)cc1	2.31µM*	0.501µM*	0.849µM*	?	?
COc1cccc(/C=N/Nc2nn3cnnc3c3ccccc23)c1	8.2%	15.9%	10.7µM*	25.1%	-3.9%
O=S(=O)(NCc1csc(-c2ccccc2)n1)c1cccc(F)c1	nt	nt	-4.0%	nt	-10.8%
CC1CCCCN1CCNC(=O)CN1C(=O)COc2ccccc21 (configuration not stated)	-1.7%	-2.3%	-7.1%	-0.5%	3.2%
COc1cccc(/C=N/NC(=O)c2cc3c(OC)cccc3[nH]2)c1OC	-3.0%	-8.0%	21.3µM*	2.1%	0.6%
O=C(CCc1nnc2n(Cc3ccccc3Cl)c(=O)c3ccccc3n12)Nc1ccc(F)c(F)c1	nt	nt	-0.4%	nt	3.1%
Cc1onc(-c2ccccc2)c1C(=O)Nc1ncc([N+](=O)[O-])s1	-38.8%	-18.6%	-20.0%	-11.3%	nt
Cc1nn(-c2cccc(Cl)c2)nc1C(=O)O	-0.4%	-0.8%	?	0.5%	-4.6%
Cc1cccc(Nc2nnc(SCC(=O)NC3CCCc4ccccc43)s2)c1 (configuration not stated)	-8.4%	-2.3%	6.01µM*	-5.7%	-35.9%
O=C(c1ccccc1)N1N=C(c2ccccc2)CC1(O)C(F)(F)F (configuration not stated)	-0.2%	-3.0%	2.3%	0.9%	nt
CCN(C(=O)COC(=O)c1cccc(C)c1[N+](=O)[O-])c1c(N)n(Cc2ccccc2)c(=O)[nH]c1=O	4.8%	-2.9%	4.6%	-2.8%	nt
COc1ccc(C(=O)COc2ccc(F)cc2)c(O)c1	?	?	13.5µM*	3.16µM*	nt
O=C(N/N=C/c1cn(Cc2ccccc2)c2ccccc12)c1cccnc1	?	-8.6%	?	-0.6%	-79.7%
CCc1ccc(CNC(=O)Cn2nc(-c3ccccc3)ccc2=O)cc1	-6.6%	2.5%	?	-0.9%	-46.3%
SMILES	ELG1 genotoxic	Rab9 promoter act	FLuc counter	NPC1 promoter act	SMN2 splice up
CC(=O)c1ccc(-c2nc3ccccc3n2C)o1	20.6µM*	?	21.3µM*	?	11.2µM*
Nc1nc(SCCN2C(=O)c3ccccc3C2=O)n[nH]1	0.1%	-7.5%	-1.4%	0.4%	13.9%
COc1ccc(N=NC2=C(O)CC(C)(C)CC2=O)c(OC)c1	7.0%	14.4%	?	6.7%	6.5%
O=C(Nc1ccccc1)Nc1ccc2ocnc2c1	13.4%	1.26µM*	10.7µM*	?	?
CCOC(=O)C1=C(CSc2nc(-c3ccccc3)ccc2C#N)OC(N)=C(C#N)C1c1ccc(OC)cc1 (configuration not stated)	?	-2.9%	15.1µM*	-1.2%	-4.1%
Cc1cnc(NC(=O)COc2ccc3c(c2)CCC3)s1	0.651µM*	?	1.2µM*	0.562µM*	nt
CN(C)c1cccc(-c2nnc(SCCCC#N)o2)c1	?	2.24µM*	6.75µM*	3.16µM*	11.2µM*
Cc1ccc(N(C(C)C(=O)N2CCCC2)S(C)(=O)=O)cc1 (configuration not stated)	0.4%	3.0%	-3.4%	12.1%	nt
O=C(NCc1ccncc1)c1cccc(S(=O)(=O)Nc2ccc(F)cc2)c1	-6.0%	-4.2%	-0.1%	-0.3%	nt
Cc1ccc(OCC(=O)N/N=C/C=C/c2ccco2)cc1	-0.5%	-4.9%	19µM*	-2.2%	-0.6%
O=C(CSc1nnc(CNC(=O)c2ccccc2)o1)Nc1ccc2c(c1)OCCO2	4.1%	5.9%	?	6.1%	nt
Cn1c(Sc2nc3ccccc3n2C)nc2ccccc21	-4.5%	1.8%	-0.2%	-4.3%	13.5%
O=C(NC(Cc1c[nH]c2ccccc12)C(=O)Nc1ccc(F)cc1)c1cccs1 (configuration not stated)	-7.4%	-6.3%	2.4%	-5.7%	155.7%
Clc1ccccc1-c1csc(Nc2cccnc2)n1	8.2%	?	?	2.82µM*	nt
c1ccc(C2=Nc3ccccc3OC2)cc1	7.0%	3.55µM*	3.01µM*	?	12.6%
CN(C)C(=O)c1cc(C(=O)c2ccc(C(F)(F)F)cc2)c[nH]1	?	?	13.5µM*	?	nt
CC(C)N(C(=O)[C@H]1C[C@H](CC(=O)NCC23CC4CC(CC(C4)C2)C3)C(=O)N2CCc3c([nH]c4cc(-c5ccco5)ccc34)[C@]12C)C(C)C	-1.7%	nt	nt	nt	nt
CC(C)N1CC2(c3ccccc3)CN(C(C)C)CC(c3ccccc3)(C1)C2=O	-0.8%	-0.5%	-0.1%	-0.3%	?
CS(=O)(=O)N(CC(=O)NCCSC1CCCCC1)c1ccc2c(c1)OCO2	-0.8%	1.6%	-10.1%[2.3 µM]	1.0%	4.7%
Cc1nn(C(=O)c2ccccc2F)c(C)c1S(=O)(=O)N1CCCCCC1	nt	nt	-20.7%	nt	nt
Cc1cc(C(=O)N/N=C/c2c(C)[nH]c3ccccc23)n[nH]1	-2.1%	-3.6%	?	2.1%	nt
CCCCC(O)(C(NC=O)C(=O)OC)C(F)(F)F (configuration not stated)	1.4%	-4.3%	-6.4%	0.3%	3.6%
Nn1c(SCc2ccccc2F)nnc1-c1cccnc1	?	2.24µM*	?	?	nt
COc1cc(C(=O)N2CCN(S(=O)(=O)c3ccc(C)cc3)CC2)ccc1OCc1c(C)noc1C	-11.0%	-1.7%	-1.7%	-6.6%	-19.1%
COC(=O)C(C)NC(=O)c1ccc(C(C)(C)C)cc1 (configuration not stated)	16.6%	21.9%	19µM*	21.3%	?
